# PubChem BioAssay AID2685 (National Center for Advancing Translational Sciences (NCATS), 2010)
# Out of some 320,000 compounds screened, about 2,100 (0.66%) were called active. Inconclusive results (about 53%) are left out. The call rests on the fitted dose curve; in most records, active means well fitted inhibition curve with a large enough effect in the signal ratio, with a control signal flat (not every such curve was filed as active); inconclusive means small, poorly fitted or top-dose-only effect, or effect the other way, or a change in a side signal; inactive means flat fitted curve, though single readings scatter; the % refers to the signal ratio. What follows is part of a selection rich in actives, with near analogues and random picks from the rest.
# Experiment: qHTS Assay for Lipid Storage Modulators in Drosophila S3 Cells;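 on cell number change: cells counted by Cell Tracker Red CMTPX staining in the red channel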; on lipid storage change, negative = inhibition: on the % scale 0 is the no-effect control and ±100 the full control effect
# Conditions: BODIPY lipid droplet fluorescence, 18-24 h, cells fed with added oleic acid; cell number change: measured here: cell count max response; series mostly up to 46.1 µM
# Summary of the method: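 Laser-scanning cytometry quantifies lipid droplet accumulation (500–530 nm total intensity; droplet/cell object ratio) in oleic acid-fed (400 uM added) Drosophila S3 cells treated with a concentration series. 20 uM Triacsin C defined 100% inhibition.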
# Potency means the concentration at half of the fitted maximal effect.
Compound,Potency,cell number change,"lipid storage change, negative = inhibition"
COc1ccccc1CNC(=O)C1CCN(S(=O)(=O)c2ccc(N3CCCC3=O)cc2)CC1,inactive,16.5%,–
Cn1ncc2c(Nc3cccc([N+](=O)[O-])c3)ncnc21,inactive,-17%,–
CC(C)Oc1cccc(C(=O)C2CCCN(C(=O)c3csnn3)C2)c1 (centres undefined),inactive,3.1%,–
Cc1ccc(NC(=O)CN(C)S(=O)(=O)c2ccc3c(c2)n(C)c(=O)c(=O)n3C)c(C)c1,inactive,25.1%,–
COc1ccc(S(=O)(=O)N(C)CC(=O)N2CCCCCC2)cc1,inactive,7.92%,–
CSc1nnc(-c2ccccc2)c(-c2ccccc2)n1,inactive,-3.83%,–
Cc1ccc(CS(=O)(=O)CCC(=O)NCc2ccc(F)cc2)cc1,inactive,22.6%,–
O=C(CCc1ccccc1)NC(NC(=S)Nc1ccc(Br)cc1)C(Cl)(Cl)Cl (centres undefined),inactive,-27.3%,–
COc1ccc2c(c1)c1nnc(SCC(=O)NC3CC3)nc1n2C,1.46 µM (active),-8.55%,–
N#C/C(=C/c1ccc(-c2ccccc2)o1)c1nc(-c2cccs2)cs1,5.8 µM (active),20.9%,–
COc1ccc(C2=NCCn3nc4cc(OC)ccc4c32)cc1,inactive,-20.7%,–
COc1ccc(C(=O)Nc2ccc(NC(=O)c3cccs3)cn2)cc1,10.3 µM (active),12.4%,–
CCOC(=O)/C(C#N)=C/c1cc2cc(C)c(C)cc2nc1Cl,inactive,-0.849%,–
O=C1Cc2ccccc2C(=O)N1c1cccc(Cl)c1,inactive,10.3%,–
Cc1ccc(S(=O)(=O)N2CCOCC2)cc1NC(=O)COC(=O)c1cnc(Cl)c(Cl)c1,inactive,24.4%,–
Cc1nnc(NC(=O)c2sc3nc(-c4cccs4)cc(C(F)(F)F)c3c2N)s1,9.2 µM (active),18.6%,–
Cc1ccccc1CCN(C(=O)CN1C(=O)c2ccccc2S1(=O)=O)C(C(=O)NCC1CCCO1)c1ccncc1 (centres undefined),inactive,-7.43%,–
C=CCNC(=O)c1ccc(N(Cc2ccccc2)S(C)(=O)=O)cc1,inactive,-6.36%,–
Cc1sc(NC(=O)c2ccco2)c(C(c2cccnc2)N2CCCC2)c1C (centres undefined),inactive,-20.2%,–
O=C1OC(C(=O)Nc2nccs2)Cc2ccccc21 (centres undefined),inactive,–,–
Brc1ccccc1CN1CCC(N2CCCCC2)CC1,inactive,-5.87%,–
Cc1ccccc1NS(=O)(=O)c1ccc(C(=O)N2CCCCCC2)cc1,inactive,4.54%,–
COc1ccc(CCNC(=O)CNC(=O)c2ccccc2Br)cc1OC,inactive,19.2%,–

Compound,Potency,cell number change,"lipid storage change, negative = inhibition"
COc1ccc(OC)c(NC(=O)CCCC(=O)NC2CCCCC2)c1,7.31 µM (active),-7.97%,–
CC(=O)N1CC(C)Sc2ccc(S(=O)(=O)NCCc3ccc(C)cc3)cc21 (centres undefined),6.51 µM (active),-15.2%,–
CCN(CC)CCNC(=O)CCn1nc(-c2ccc(Cl)cc2)ccc1=O,inactive,9.34%,–
COc1ccc(-c2cc(CNC(=O)CN3CCN(C)CC3)on2)cc1,4.11 µM (active),-114%,–
O=C(CNC(=O)c1ccccc1)OCc1cccc(Br)c1,inactive,-18.3%,–
COC(C(=O)Nc1ccnn1C1CCN(Cc2ccccn2)CC1)c1ccccc1 (centres undefined),inactive,-9.38%,–
CCc1cccc2cc3c(N)c(C(=O)Nc4ccc(S(=O)(=O)N5CCCC5)cc4)sc3nc12,5.8 µM (active),0.905%,–
CC(OC(=O)Cc1c(F)cccc1Cl)C(=O)NC1CCCCC1C (centres undefined),16.4 µM (active),-24.1%,–
O=C(O)c1cc2nc3c(c(C(F)(F)F)n2n1)CCCC3,inactive,-17.1%,–
Cn1c2ccccc2c(=O)c2ccc(C#Cc3ccccn3)cc21,14.6 µM (active),-26.5%,–
COc1ccccc1NC(=O)CCc1nnc2ccc(N3CCC4(CC3)OCCO4)nn12,2.06 µM (active),-20.4%,–
CCOc1ncccc1C(=O)Nc1cccc(S(=O)(=O)N2CCCCC2)c1,inactive,-15%,–
COc1ccc(NC(=O)CCCNC(=O)Cn2cnc3sc(C)c(C)c3c2=O)cc1OC,inactive,19.7%,–
CC(C)c1ccc(OCC(=O)NC(C)c2ccccc2)cc1 (centres undefined),inactive,-6.3%,–
Cc1cccc(C)c1N(CC(=O)NCc1ccccc1)C(=O)c1csnn1,inactive,-7.94%,–
Brc1ccc(-n2cccc2/C=N/n2cnnc2)cc1,inactive,–,–
Cc1[nH]n(-c2ccccc2)c(=O)c1N=Nc1ccc2c(c1)OCO2,inactive,-5.87%,–
CCCSc1ccc(-c2nn(-c3ccccc3)cc2/C=C(/C#N)C(=O)N2CCOCC2)cc1,inactive,-5%,–
COc1ccc(-c2cc(=O)oc3cc(OCc4nn[nH]n4)ccc23)cc1,inactive,14.9%,–
CCC1CN(C(=O)N2CCC(C(=O)NCc3ccccc3OC)CC2)c2ccccc2O1 (centres undefined),inactive,16.5%,–
CC(C)n1c(SCC(=O)N2CCCCC2)nc2c1c(=O)n(C)c(=O)n2C,0.116 µM (active),-23%,–
CCN(CC)c1ccc(/C=C(\C#N)C(N)=O)cc1,inactive,-5.93%,–
Cc1sc2ncnc(NCc3ccccc3)c2c1C,inactive,–,–

Compound,Potency,cell number change,"lipid storage change, negative = inhibition"
COc1ccc(CN2CCOCCOCCN(Cc3ccc(OC)cc3)CCOCCOCC2)cc1,inactive,16%,–
CCC(C)NC(=O)NCc1ccccc1F (centres undefined),inactive,2.87%,–
CCN1CCCC1CNC(=O)C(=O)NC (centres undefined),inactive,1.27%,–
Cc1cccc2sc(NC(=O)C3CSC4(C)CCC(=O)N34)nc12 (centres undefined),inactive,14.2%,–
CN1CCN(c2ccc(CNS(=O)(=O)Cc3ccc(Cl)cc3)cc2)CC1,inactive,-12.5%,–
Cc1cc(=O)oc2c(C)c(OCC(=O)NCCCN3CCCC3=O)ccc12,inactive,-21.7%,–
CC(C)NC(=O)CN(Cc1ccc2c(c1)OCO2)C(=O)CCC(=O)Nc1ccccn1,18.4 µM (active),0.42%,–
CCOC(=O)C1(Cc2cccc(Cl)c2)CCCN(C(=O)c2cc(C)on2)C1 (centres undefined),inactive,6.36%,–
COc1ccccc1NC(=O)C(=O)c1cn(CC(=O)N2CCCC2)c2ccccc12,inactive,8.26%,–
CC(C)(CNS(=O)(=O)c1ccc(F)cc1)CNS(=O)(=O)c1ccc(F)cc1,inactive,6.92%,–
O=C(Nc1cc(S(=O)(=O)N2CCOCC2)ccc1O)c1ccco1,inactive,-13.8%,–
CSc1nc(-c2ccccc2)nc(C(Cl)Cl)n1,8.2 µM (active),-22.1%,–
Cc1ccc(-n2nc3c(=O)n(C(C)C(=O)NCCCc4ccccc4)nc(C)c3c2C)cc1 (centres undefined),inactive,-8.4%,–
Cc1ccc(NC(=O)CSc2nnc(N)s2)cc1S(=O)(=O)N1CCCCC1,inactive,-23.8%,–
Cc1cc(NC(=O)c2ccccc2F)on1,inactive,-0.938%,–
CC(=O)Nc1ccc(-c2csc(NC(=O)C3=COCCO3)n2)cc1,–,–,-16.5% [at 0.0737 µM] (inactive)
CCCNc1c(NS(=O)(=O)c2ccc(C)c(C)c2)c(=O)oc2ccccc12,0.291 µM (active),-4.13%,–
Cc1oc(/N=C/c2cccc([N+](=O)[O-])c2)c(C#N)c1C,16.4 µM (active),-19.3%,–
CC(=O)Nc1ccc(C(=O)Nc2nc(-c3ccccn3)cs2)cc1,inactive,–,–
O=C(c1ccc(F)cc1)N1CCN(S(=O)(=O)c2ccc(Br)cc2)CC1,inactive,–,–
COC(=O)c1sc(NC(=O)C2c3ccccc3Oc3ccccc32)c(C(=O)OC)c1C,inactive,5.22%,–
Cc1cccc(C)c1NC(=S)N(CCN(C)C)Cc1cccs1,inactive,-10.3%,–
CN(C)c1ccc(C(=S)N2CCN(Cc3ccccc3)CC2)cc1,inactive,-4.36%,–

Compound,Potency,cell number change,"lipid storage change, negative = inhibition"
CC(=O)c1ccc(S(=O)(=O)N2CCN(CC(=O)Nc3ccc(Cl)c([N+](=O)[O-])c3)CC2)cc1,29.1 µM (active),-15.2%,–
c1ccc(N2CC[N+]3(CCCC3)CC2)nc1,inactive,0.943%,–
Cc1ccccc1-n1nc2c(c1NC(=O)c1cccs1)CS(=O)(=O)C2,inactive,–,–
CC(=O)Nc1ccc(Nc2c([N+](=O)[O-])c(=O)n(-c3ccccc3)c3ccccc23)cc1,inactive,12.5%,–
CCCOc1ccc(C(=O)O/N=C(\CC)c2ccc(C)cc2)cc1,inactive,8.23%,–
COc1ccccc1CNC(=O)C(C)n1nc(C)c2c(C)n(-c3ccccc3)nc2c1=O (centres undefined),5.8 µM (active),-4.13%,–
CCc1ccc(CNC(=O)C2CCN(S(=O)(=O)N3CC(C)CC(C)C3)CC2)cc1 (centres undefined),inactive,14.3%,–
CCCOc1ccc(N2C(=O)CC(N3CCOCC3)C2=O)cc1 (centres undefined),inactive,5.36%,–
O=C(Nc1ccc(Cl)cn1)Nc1ccc(Cl)cn1,inactive,–,–
COc1ccc(CNC(=O)C2(c3ccc(Cl)cc3)CC2)cc1,inactive,15.2%,–
CCN1CCN(Cc2ccc(NC(=O)c3ccc(C)c(/C=C/c4cnc(Nc5cc(N6CCNCC6)nc(C)n5)cn4)c3)cc2C(F)(F)F)CC1,18.4 µM (active),-17.2%,–
CCOc1cc(/C=C/c2cccc[n+]2C)ccc1OCC(=O)Nc1ccc(C)cc1,inactive,2.56%,–
CCOC(=O)CSc1nc(Cc2ccccc2)nc2ccccc12,inactive,–,–
Cc1nc2scc(C)n2c(=O)c1S(=O)(=O)NCCc1ccc(Cl)cc1,inactive,-15.9%,–
O=C(COc1ccccc1)Nc1nc(-c2ccc(S(=O)(=O)N3CCOCC3)cc2)cs1,inactive,-17.5%,–
CC(C)CN1CCN(Cc2cnc(N3CCOCC3)s2)CC1CCO (centres undefined),inactive,24.7%,–
CCN(CC)C(=O)CC(c1ccc(F)cc1)c1ccco1 (centres undefined),inactive,-17.4%,–
CCOC(=O)C(NCCc1ccccc1F)(NC(C)=O)C(F)(F)F (centres undefined),inactive,0.435%,–
COc1cc(C(=O)OCC(=O)N2CCC(Cc3ccccc3)CC2)cc(OC)c1OC,inactive,–,–
Cc1ccc(S(=O)(=O)Nc2nnc(CC(C)(C)C)s2)cc1,inactive,-2.43%,–
CCCn1c(=O)c2sccc2n2c(CCCC(=O)NC3CCN(Cc4ccccc4)CC3)nnc12,inactive,6.65%,–
O=C(NCc1ccccn1)Nc1cc(Cl)cc(Cl)c1,inactive,7.72%,–
CCN(CC)S(=O)(=O)c1cccc2cccnc12,7.31 µM (active),-17.9%,–
